The nature of assay [1]: Cellular Toxicity (caspase-3) Mesangial (AID 660).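 Note: combined caspase 3 and 7 activity read by Caspase-Glo luminescence; cells exposed to compound for 16 h before the caspase read.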 To be noted: mesangial cells, normalized: DMSO 0%, 100 µM tamoxifen 100%; at 91.7 µM (top of the series). The method, boiled down:
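Human renal glomerular mesangial cells, 1000/well, 5 h at 37 C before 16 h compound treatment. Caspase-Glo 3/7 luminescence after 20 min; normalized to DMSO and 100 uM tamoxifen, AC50 from Hill fit.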

Assay [2] in a line: Cellular Toxicity (caspase-3) H-4-II-E (AID 663).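 Note: cells exposed to compound for 16 hr before readout.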 To be noted: H-4-II-E rat hepatoma, scaled: DMSO 0%, 100 µM tamoxifen 100%; at 92.2 µM (top of the series). The method, boiled down:
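Apoptosis induction is scored as increased luminescence from caspase 3/7 substrate cleavage in rat hepatoma H-4-II-E cells exposed to compound for 16 hr. Activity is scaled between DMSO and 100 uM tamoxifen.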

Assay [3] in a line: Cellular Toxicity (caspase-3) Hek293 (AID 664).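 Note: cells exposed to compound for 16 h at 37 °C before readout.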 The settings on record: HEK293 caspase-3 activation, DMSO = 0%, 100 µM tamoxifen = 100%; at 92.2 µM (top of the series). The gist of the method: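 HEK293 cells in complete medium treated 16 h at 37 °C, then Caspase-Glo 3/7 luminescence read after 20 min at room temperature. Normalized to DMSO and 100 uM tamoxifen; AC50 from Hill fit of concentration-response.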

The nature of assay [4]: Cellular Toxicity (caspase-3) N2a (AID 665).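 Note: compound exposure lasted 16 h at 37 °C before readout.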 The gist of the method: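 Mouse N2a neuroblastoma cells, 1500 per well, treated 16 h at 37 °C in complete medium; caspase-3/7 activity by Caspase-Glo luminescence after 1 h. Normalized to DMSO and 10 uM staurosporine; AC50 from Hill fits.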
A short description of assay [5]: Cellular Toxicity (caspase-3) NIH 3T3 (AID 666).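 Note: caspase signal read after 16 h compound exposure; 0% = DMSO basal and 100% = 100 µM tamoxifen stimulation.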 The gist of the method:
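Mouse NIH 3T3 fibroblasts (1000/well) treated 16 h at 37 C; caspase-3/7 activity measured by Caspase-Glo 3/7 luminescence after 20 min. Normalized to DMSO and 100 uM tamoxifen; AC50 from Hill fits.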

Assay [6] can be described thus: Cellular Toxicity (caspase-3) Renal Proximal Tubule (AID 667).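 For caspase-3 activation: 0% = DMSO basal and 100% = 10 µM staurosporine.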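 Note: cells exposed to compound for 16 hours at 37 °C before detection.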 Note: potency is the fitted concentration of half-maximal effect. To be noted: Potency: caspase-3 activation. The method, boiled down: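 Freshly isolated primary rat kidney proximal tubule cells, 1000/well, treated 16 hr at 37 °C, then Caspase-Glo 3/7 luminescence after 1 hr. Normalized to DMSO and 10 uM staurosporine; AC50 from Hill fit.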
For assay [7], the target named is Cytochrome P450 3A4 (Homo sapiens) (UniProt P08684). In words: qHTS Assay for Inhibitors and Substrates of Cytochrome P450 3A4 (AID 884). Note: % is set by controls: 0 for no effect and ±100 for the full control effect; nearly all actives have a fitted effect of over 50% in size. The method, boiled down:
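20 nM human CYP3A4 with 25 uM Luciferin-PPXE (at KM) in 200 mM KPO4, preincubated 10 min with compound; NADPH regeneration started a 60 min RT reaction. Luciferin detected by luminescence, normalized to 57 uM ketoconazole as full inhibition.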
(In general: qHTS replaces the single test concentration by a dilution series.)

Assay [8] can be described thus: Cell Viability - LYMP2-001 (AID 921).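 Note: cells exposed to compound for 24 h at 37 °C; 0% = DMSO only and full inhibition = tetraoctylammonium bromide control wells; nearly all actives have a fitted effect of over 70% in size.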 The gist of the method:
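Human lymphoblastoid LYMP2-001 cells, 2500 per well, in complete medium, treated 24 h at 37 C. Viability from cellular ATP by CellTiter-Glo luminescence; AC50 from Hill-equation fits of qHTS concentration-response.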

Assay [9] deals with Cytochrome P450 3A4 (Homo sapiens) (UniProt P08684). The assay is described as follows: qHTS Assay for Activators of Cytochrome P450 3A4 (AID 885). Note: nearly all actives have a fitted effect of over 65% in size. The method, boiled down: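 Signal was normalized against complete inhibition by 57 uM ketoconazole. The reaction used 20nM CYP3A4 with 25uM Luciferin-PPXE, 10-min compound preincubation and a 60-min NADPH-supported step at RT.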
Cytochrome P450 3A4 (Homo sapiens), sequence (P08684 whole entry, looked up): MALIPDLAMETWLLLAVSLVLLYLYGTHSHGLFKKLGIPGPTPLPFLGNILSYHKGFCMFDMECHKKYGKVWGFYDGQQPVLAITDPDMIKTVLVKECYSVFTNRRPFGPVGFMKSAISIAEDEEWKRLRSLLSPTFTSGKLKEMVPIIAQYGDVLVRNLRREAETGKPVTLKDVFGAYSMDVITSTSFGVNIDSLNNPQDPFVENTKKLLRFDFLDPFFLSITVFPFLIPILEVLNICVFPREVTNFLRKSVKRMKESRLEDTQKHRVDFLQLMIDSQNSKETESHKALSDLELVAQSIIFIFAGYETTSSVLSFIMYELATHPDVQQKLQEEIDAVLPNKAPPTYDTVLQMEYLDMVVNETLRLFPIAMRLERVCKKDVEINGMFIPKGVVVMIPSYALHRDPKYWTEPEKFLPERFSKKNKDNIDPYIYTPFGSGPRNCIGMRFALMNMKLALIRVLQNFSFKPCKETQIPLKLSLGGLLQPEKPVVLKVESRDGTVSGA

Unmarked numbers belong to inactive results. Results filed as inconclusive are left out. Activity calls are given as the source filed them. Calls come from the whole dose curve; as a rule, active = well fitted curve in the direction sought with a large enough effect; inconclusive = small, poorly fitted or top-dose-only effect, or another doubt; inactive = no such curve, though single readings can be large; an effect the other way counts as inactive or inconclusive.

Consider `O=C(O)CCSSCCC(=O)O`, for which the caspase-3 activation in assay [1] is -0.167%; in assay [2], -0.00623%; in [3] it was -0.885%. The outcome in assay [4] and in assay [5] was inactive. Moreover, the Potency entry in assay [6], in assay [7] and in assay [8] was “inactive” throughout.
Take `CCCCCNCCCCC`: the caspase-3 activation in [1] is 0.424%; in [2], 0.00908%; in [3] it was 1.85%. Moreover, the molecule was classed as inactive in [4] and in assay [5]. The Potency entry in assay [6], in [7] and in assay [8] was “inactive” each time.
For `CC1=C(/C=C/C(C)=C/C=C/C(C)=C\C=O)C(C)(C)CCC1`, the caspase-3 activation in assay [1] is 90.3% (active); in assay [2], 113% (active). The Potency in [6] was 31.6 µM (active). Moreover, in assay [9], the molecule was classed as inactive.
As to `CC(=O)OCc1ccco1`, the caspase-3 activation in [1] is -0.525%; in assay [2] it was -0.245%; in assay [3] it was -4.85%. In addition, the result in assay [5] was inactive. Also, the Potency result in assay [6], in assay [7] and in assay [8] was “inactive” each time.
In the case of `C=C(C)C(N)=O`, the caspase-3 activation in assay [1] is -0.474%; in assay [2], -0.402%; in assay [3], -0.593%. Besides, the call in [4] and in assay [5] was inactive. Also, the Potency entry in [6], in assay [7] and in assay [8] was “inactive” throughout.
On to `CCC(C)=O`, for which the caspase-3 activation was -0.0673% in assay [1], 0.152% in assay [2] and -2.5% in assay [3]. Further, the call in [4] and in assay [5] was inactive. In addition, the Potency entry in assay [6], in assay [7] and in assay [8] was “inactive” in each case.
Consider `COc1ccc(N)c(C)c1`, for which the caspase-3 activation in assay [1] was 2.2%; in assay [2] it was 0.764%; in assay [3], -0.876%. For the same molecule, the call in assay [4] and in assay [5] was inactive. The Potency result in assay [6], in assay [7] and in [8] was “inactive” in each case.
For `Cc1nc2ccc(Cl)cc2[nH]1`, the values for the caspase-3 activation in assay [1], in assay [2] and in assay [3] were -0.773%, 0.101% and -1.32%, respectively. The result in assay [5] was inactive. For the same molecule, the Potency result in assay [6], in assay [7] and in [8] was “inactive” in each case.
Consider `CC(O)CC(C)O` (configuration not stated), for which the values for the caspase-3 activation in assay [1], in assay [2] and in assay [3] were 0.0132%, 1.09% and -0.296%, respectively. Further, the molecule was called inactive in assay [4] and in assay [5]. Moreover, the Potency result in [6], in assay [7] and in assay [8] was “inactive” each time.
In the case of `O=C(O)c1ccc(Cl)cc1Cl`, the caspase-3 activation is -1.03% in [1], 0.226% in assay [2] and 2.7% in assay [3]. Besides, the result in assay [4] and in assay [5] was inactive. Further, the Potency entry in assay [6], in assay [7] and in [8] was “inactive” in each case.
With `CC(=O)OC(C)C`, the caspase-3 activation in [1] was 0.284%; in assay [2], 0.45%; in [3], 0.887%. For the same molecule, the outcome in [4] and in assay [5] was inactive. Besides, the Potency result in assay [6], in [7] and in [8] was “inactive” in each case.
Take `CCCC=O`: the figures for the caspase-3 activation in [1], in assay [2] and in [3] were -0.494%, -1.37% and -2.73%, respectively. In addition, the call in assay [4] and in assay [5] was inactive. Besides, the Potency result in [6], in [7] and in [8] was “inactive” in each case.
As to `O=C(O)c1cccc(Cl)c1Cl`, the caspase-3 activation in [1] is 0.259%; in assay [2] it was -0.64%. Besides, the outcome in assay [4] and in assay [5] was inactive. Besides, the Potency result in [6], in assay [7] and in [8] was “inactive” in each case.
As to `CC(C)=C1CCC(C)CC1=O` (configuration not stated), the caspase-3 activation was 0.404% in assay [1], -0.0437% in [2] and -0.681% in assay [3]. Besides, the Potency result in assay [6], in [7] and in assay [8] was “inactive” each time.
Take `Nc1cc(Cl)c([N+](=O)[O-])cc1O`: the figures for the caspase-3 activation in assay [1], in assay [2] and in assay [3] were -0.0539%, 1.74% and 5.51%, respectively. Moreover, the call in assay [4], in assay [5] and in assay [9] was inactive. The Potency entry in [6] and in assay [8] was “inactive” in each case.
As to `NC(=O)c1ccccc1[N+](=O)[O-]`, the caspase-3 activation in assay [1] was -0.625%; in [2], 0.0974%; in [3], 0.369%. In addition, the result in assay [4] and in assay [5] was inactive. The Potency result in [6], in assay [7] and in assay [8] was “inactive” each time.
On to `COc1ccccc1[N+](=O)[O-]`, for which the caspase-3 activation is -1.05% in assay [1], 0.0394% in assay [2] and -0.651% in [3]. Further, the molecule was called inactive in assay [4] and in assay [5]. In addition, the Potency entry in assay [6], in [7] and in assay [8] was “inactive” throughout.
Take `O=C(O)c1cc(Cl)cc(Cl)c1`: the results for the caspase-3 activation in [1], in [2] and in [3] were -0.386%, -0.143% and 1.27%, respectively. The molecule was classed as inactive in assay [4]. Besides, the Potency entry in assay [6], in [7] and in assay [8] was “inactive” throughout.
In the case of `Cc1cccc(C)c1[N+](=O)[O-]`, the caspase-3 activation is 0.452% in assay [1], -0.326% in [2] and -0.173% in [3]. For the same molecule, the molecule was classed as inactive in assay [4] and in [5]. In addition, the Potency entry in assay [6], in assay [7] and in assay [8] was “inactive” each time.

The values are drawn from PubChem BioAssay (NCATS).
